Assay results published in the supplement of paper PMC11732987, “Enantioselective OTUD7B fragment discovery through chemoproteomics screening and high-throughput optimisation” (Communications Chemistry, 2025).

Key:
Test in all cases: log2 ratio of Biotin-Ahx-Ub-VS probe labelling (fragment/DMSO); higher = less target engagement (more negative = stronger competition), active = hit call of the paper (q ≤ 0.05, log2 ratio ≤ -1)
Details in all cases: compound concentration: 200 uM; treatment time: 3 h
USP42 = target: T1, USP42 (UniProt Q9H9J4)
T1 sequence (whole entry): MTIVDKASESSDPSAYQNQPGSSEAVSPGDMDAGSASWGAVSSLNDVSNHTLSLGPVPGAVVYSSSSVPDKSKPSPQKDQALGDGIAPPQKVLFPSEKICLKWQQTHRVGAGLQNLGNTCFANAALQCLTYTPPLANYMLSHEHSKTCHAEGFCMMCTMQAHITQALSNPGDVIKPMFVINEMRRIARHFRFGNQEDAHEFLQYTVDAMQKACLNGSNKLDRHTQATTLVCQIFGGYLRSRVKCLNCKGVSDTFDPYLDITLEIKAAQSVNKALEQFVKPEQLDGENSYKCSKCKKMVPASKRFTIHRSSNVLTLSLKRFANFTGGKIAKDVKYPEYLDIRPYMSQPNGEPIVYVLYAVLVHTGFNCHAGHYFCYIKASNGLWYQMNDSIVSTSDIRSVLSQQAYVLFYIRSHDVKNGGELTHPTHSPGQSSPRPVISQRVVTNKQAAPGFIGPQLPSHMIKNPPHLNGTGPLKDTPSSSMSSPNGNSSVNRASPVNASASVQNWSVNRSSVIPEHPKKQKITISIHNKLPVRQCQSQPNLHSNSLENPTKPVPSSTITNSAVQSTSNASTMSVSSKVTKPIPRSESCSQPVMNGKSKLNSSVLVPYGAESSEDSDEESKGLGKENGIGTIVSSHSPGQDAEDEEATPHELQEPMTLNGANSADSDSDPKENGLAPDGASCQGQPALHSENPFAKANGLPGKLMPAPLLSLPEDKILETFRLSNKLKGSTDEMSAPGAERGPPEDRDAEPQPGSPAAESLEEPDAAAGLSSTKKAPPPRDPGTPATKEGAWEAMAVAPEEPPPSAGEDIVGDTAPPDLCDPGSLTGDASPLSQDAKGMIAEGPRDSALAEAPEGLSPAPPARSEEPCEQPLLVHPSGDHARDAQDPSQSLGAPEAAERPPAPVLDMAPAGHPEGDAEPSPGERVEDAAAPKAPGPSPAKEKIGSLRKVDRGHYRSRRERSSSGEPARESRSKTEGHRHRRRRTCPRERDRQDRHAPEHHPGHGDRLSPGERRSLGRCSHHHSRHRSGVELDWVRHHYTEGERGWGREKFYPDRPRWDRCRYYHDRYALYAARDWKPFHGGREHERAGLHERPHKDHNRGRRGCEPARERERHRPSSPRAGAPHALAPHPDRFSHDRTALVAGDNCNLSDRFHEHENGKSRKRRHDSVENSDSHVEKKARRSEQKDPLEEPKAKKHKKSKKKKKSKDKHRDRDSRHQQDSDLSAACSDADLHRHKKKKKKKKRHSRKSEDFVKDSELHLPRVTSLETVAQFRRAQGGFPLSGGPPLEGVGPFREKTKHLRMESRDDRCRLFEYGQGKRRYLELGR
How it was run: (§1)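 Labelling with Biotin-Ahx-Ub-VS (0.5 µM final, 1 h) followed a 3 h triplicate treatment of HEK293T lysate (495 µg per sample, Tris/CHAPS/IGEPAL buffer with protease inhibitors) with fragment at 200 µM or vehicle. Labelled DUBs were NeutrAvidin-enriched, digested with LysC and trypsin, and run by diaPASEF LC-MS/MS. The values, average log2 fragment/vehicle ratios by unpaired t-test, come from global-median-normalised Spectronaut label-free quantities. Proteins with ≥2 unique peptides were used.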

USP46 = USP46 (UniProt P62068)
USP46, sequence (P62068 whole entry): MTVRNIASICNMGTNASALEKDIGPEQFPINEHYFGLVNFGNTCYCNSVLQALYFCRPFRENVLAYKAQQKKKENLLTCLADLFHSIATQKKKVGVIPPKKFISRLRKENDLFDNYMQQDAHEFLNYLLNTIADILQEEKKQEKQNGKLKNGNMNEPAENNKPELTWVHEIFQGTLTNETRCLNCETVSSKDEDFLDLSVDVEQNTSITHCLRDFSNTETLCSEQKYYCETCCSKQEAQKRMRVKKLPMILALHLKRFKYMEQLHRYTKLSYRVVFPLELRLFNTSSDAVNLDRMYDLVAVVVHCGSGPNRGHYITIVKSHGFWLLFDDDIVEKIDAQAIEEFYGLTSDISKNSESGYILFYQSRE
How it was run: as §1

USP47 = target: T2, USP47 (UniProt Q96K76)
T2 sequence (whole entry): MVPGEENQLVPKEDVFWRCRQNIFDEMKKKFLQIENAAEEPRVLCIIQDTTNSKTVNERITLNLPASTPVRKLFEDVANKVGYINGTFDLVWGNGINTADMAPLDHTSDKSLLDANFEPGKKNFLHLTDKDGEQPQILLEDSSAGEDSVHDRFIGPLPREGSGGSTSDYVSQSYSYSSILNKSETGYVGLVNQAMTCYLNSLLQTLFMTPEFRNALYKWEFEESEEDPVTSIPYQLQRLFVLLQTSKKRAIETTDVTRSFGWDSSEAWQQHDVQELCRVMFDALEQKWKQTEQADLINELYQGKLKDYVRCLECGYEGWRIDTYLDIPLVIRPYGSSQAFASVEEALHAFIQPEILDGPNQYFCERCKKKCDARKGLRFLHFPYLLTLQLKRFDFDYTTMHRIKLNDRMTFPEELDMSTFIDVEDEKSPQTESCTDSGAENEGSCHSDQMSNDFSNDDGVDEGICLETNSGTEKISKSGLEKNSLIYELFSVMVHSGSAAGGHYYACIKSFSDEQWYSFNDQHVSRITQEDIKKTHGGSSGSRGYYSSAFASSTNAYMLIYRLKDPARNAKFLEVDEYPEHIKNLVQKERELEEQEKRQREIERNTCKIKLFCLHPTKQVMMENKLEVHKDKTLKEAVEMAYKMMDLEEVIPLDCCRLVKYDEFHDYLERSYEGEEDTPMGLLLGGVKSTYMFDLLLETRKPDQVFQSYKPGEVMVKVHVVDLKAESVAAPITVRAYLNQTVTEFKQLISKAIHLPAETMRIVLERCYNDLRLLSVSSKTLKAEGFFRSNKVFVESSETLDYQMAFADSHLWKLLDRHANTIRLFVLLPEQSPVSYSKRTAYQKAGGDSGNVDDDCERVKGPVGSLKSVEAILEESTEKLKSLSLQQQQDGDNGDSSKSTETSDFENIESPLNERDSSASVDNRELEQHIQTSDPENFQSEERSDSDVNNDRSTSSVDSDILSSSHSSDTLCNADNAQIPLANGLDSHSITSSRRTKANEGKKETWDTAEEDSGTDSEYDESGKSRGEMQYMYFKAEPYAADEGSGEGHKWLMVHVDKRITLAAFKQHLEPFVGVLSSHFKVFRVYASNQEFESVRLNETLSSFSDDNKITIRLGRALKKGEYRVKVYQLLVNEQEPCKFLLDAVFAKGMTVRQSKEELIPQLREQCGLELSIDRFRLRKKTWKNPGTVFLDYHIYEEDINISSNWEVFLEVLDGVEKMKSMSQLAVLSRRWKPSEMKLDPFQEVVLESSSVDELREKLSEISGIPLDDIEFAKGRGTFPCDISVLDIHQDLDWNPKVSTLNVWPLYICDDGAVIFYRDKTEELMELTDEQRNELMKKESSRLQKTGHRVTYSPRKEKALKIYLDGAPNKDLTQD
How it was run: as §1

USP48 = target: T3, USP48 (UniProt Q86UV5)
T3 sequence (whole entry): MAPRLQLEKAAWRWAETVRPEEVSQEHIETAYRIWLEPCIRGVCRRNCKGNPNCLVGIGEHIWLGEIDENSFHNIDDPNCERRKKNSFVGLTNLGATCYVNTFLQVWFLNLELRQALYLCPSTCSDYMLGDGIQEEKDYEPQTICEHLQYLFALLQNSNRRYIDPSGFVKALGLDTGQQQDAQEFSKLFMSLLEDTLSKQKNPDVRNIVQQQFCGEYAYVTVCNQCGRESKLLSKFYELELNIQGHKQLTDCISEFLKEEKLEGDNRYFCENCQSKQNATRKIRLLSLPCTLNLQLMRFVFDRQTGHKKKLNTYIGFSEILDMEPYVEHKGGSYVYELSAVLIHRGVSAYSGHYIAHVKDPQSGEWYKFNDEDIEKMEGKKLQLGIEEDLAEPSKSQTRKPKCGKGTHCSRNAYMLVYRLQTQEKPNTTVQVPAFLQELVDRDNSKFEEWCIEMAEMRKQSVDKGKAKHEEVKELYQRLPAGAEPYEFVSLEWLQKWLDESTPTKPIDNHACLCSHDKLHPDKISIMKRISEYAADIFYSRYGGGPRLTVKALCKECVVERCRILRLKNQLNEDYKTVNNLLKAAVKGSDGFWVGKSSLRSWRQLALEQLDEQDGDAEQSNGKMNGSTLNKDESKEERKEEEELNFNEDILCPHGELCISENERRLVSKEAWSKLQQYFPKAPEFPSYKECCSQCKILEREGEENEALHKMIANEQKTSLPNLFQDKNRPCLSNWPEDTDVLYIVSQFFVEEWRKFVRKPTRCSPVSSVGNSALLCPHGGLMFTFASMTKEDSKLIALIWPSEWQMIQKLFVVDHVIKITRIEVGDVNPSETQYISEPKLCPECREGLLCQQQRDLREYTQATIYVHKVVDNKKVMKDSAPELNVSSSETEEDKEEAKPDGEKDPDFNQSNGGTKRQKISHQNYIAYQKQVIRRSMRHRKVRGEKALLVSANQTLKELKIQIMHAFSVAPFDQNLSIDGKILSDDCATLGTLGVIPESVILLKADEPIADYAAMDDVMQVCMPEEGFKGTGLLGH
How it was run: as §1

USP5 = target: T4, USP5 (UniProt P45974)
T4 sequence (whole entry): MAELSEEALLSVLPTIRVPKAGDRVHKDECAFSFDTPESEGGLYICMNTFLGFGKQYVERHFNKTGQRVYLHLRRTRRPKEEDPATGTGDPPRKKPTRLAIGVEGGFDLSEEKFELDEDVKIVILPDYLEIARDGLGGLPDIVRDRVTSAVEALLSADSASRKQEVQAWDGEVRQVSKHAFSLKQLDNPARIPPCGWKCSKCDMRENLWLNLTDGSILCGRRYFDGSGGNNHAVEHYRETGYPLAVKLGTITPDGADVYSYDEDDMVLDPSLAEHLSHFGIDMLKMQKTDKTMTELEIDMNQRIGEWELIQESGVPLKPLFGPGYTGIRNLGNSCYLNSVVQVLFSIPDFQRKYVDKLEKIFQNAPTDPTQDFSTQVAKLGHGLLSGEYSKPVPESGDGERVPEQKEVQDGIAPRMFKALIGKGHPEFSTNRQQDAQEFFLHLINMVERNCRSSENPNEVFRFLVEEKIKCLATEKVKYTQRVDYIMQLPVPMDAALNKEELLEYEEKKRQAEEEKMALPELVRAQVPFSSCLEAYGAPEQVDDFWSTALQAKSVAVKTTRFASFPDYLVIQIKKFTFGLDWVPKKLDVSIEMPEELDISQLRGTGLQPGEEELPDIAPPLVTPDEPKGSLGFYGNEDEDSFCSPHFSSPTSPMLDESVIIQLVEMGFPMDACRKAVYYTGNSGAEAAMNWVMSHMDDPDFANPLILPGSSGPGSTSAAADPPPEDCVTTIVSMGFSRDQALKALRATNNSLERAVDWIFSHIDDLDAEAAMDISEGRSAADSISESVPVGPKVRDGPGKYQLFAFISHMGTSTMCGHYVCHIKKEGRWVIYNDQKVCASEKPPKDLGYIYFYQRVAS
How it was run: as §1

USP54 = USP54 (UniProt Q70EL1)
USP54, sequence (Q70EL1 whole entry): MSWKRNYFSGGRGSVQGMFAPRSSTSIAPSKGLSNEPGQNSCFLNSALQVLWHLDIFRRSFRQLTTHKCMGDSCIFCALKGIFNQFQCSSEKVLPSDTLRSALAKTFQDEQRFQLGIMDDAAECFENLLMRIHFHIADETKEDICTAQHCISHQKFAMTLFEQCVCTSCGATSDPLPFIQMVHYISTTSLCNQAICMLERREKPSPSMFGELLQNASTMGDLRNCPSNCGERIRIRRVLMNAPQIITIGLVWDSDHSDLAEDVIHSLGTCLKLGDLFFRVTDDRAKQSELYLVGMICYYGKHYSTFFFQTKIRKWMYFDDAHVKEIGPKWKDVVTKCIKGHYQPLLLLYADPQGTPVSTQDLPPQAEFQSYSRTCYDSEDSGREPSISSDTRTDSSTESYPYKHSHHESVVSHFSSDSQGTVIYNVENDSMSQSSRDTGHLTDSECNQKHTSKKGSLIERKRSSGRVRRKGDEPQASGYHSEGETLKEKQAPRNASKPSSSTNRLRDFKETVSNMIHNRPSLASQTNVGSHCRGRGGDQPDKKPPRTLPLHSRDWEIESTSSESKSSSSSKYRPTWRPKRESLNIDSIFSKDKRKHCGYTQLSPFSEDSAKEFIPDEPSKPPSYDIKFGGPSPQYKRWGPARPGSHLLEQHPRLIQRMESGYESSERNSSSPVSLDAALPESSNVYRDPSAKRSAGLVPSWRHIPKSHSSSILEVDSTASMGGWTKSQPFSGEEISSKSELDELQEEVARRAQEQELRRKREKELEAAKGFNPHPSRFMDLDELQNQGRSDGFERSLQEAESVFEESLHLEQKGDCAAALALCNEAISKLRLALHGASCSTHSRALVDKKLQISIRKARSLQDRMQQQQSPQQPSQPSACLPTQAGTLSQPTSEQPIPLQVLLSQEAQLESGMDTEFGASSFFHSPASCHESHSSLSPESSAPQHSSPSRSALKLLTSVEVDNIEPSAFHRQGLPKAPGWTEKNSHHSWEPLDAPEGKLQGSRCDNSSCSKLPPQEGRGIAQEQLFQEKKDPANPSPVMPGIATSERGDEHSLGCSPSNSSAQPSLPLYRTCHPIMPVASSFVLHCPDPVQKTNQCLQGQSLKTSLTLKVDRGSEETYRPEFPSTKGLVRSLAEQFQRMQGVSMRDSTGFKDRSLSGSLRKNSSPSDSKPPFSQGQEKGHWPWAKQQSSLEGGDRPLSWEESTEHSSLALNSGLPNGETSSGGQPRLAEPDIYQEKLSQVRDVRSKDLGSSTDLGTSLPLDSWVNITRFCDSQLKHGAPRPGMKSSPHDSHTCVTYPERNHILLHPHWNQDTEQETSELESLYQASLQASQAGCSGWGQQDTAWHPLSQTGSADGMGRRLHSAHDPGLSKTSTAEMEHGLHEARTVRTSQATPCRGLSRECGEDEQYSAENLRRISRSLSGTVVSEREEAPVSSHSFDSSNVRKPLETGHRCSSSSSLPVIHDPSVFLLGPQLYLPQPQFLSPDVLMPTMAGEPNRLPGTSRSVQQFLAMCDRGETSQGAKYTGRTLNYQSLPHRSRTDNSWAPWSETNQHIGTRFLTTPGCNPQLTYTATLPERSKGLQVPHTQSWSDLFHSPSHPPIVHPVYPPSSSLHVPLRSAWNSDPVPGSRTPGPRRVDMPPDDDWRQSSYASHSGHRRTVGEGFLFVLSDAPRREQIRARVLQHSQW
How it was run: as §1

USP7 = USP7 (UniProt Q93009)
How it was run: as §1

USP8 = target: T5, USP8 (UniProt P40818)
T5 sequence (whole entry): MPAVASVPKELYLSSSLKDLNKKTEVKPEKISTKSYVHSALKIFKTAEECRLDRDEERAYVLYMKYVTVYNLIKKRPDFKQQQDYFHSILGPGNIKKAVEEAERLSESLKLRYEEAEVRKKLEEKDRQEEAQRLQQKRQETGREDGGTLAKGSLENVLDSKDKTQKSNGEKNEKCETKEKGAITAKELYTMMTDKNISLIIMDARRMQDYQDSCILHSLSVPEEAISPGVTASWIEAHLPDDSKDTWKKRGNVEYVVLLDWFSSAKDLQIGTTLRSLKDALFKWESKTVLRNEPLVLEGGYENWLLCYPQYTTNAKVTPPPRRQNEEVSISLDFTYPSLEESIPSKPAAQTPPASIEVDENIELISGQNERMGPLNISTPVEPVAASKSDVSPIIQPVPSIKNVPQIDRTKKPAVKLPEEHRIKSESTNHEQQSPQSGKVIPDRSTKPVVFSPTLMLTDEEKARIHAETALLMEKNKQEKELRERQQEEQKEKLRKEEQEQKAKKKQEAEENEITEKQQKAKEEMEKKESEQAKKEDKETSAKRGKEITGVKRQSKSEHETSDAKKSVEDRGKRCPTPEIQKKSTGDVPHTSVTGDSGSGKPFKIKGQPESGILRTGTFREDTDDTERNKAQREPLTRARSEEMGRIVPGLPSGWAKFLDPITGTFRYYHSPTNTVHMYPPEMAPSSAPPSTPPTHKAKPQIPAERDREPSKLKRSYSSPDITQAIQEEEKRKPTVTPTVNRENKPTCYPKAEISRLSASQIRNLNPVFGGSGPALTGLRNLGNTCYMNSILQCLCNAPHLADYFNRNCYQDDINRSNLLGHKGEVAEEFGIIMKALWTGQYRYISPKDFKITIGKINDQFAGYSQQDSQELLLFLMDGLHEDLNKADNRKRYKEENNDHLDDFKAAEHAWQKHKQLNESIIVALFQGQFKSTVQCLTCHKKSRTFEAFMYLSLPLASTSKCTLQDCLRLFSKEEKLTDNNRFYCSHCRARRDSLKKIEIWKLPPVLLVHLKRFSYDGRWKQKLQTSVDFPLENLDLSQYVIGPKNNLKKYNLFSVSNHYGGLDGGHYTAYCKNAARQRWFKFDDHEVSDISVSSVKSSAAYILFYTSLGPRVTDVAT
How it was run: as §1

USP9X = USP9X (UniProt Q93008)
USP9X, sequence (Q93008 whole entry): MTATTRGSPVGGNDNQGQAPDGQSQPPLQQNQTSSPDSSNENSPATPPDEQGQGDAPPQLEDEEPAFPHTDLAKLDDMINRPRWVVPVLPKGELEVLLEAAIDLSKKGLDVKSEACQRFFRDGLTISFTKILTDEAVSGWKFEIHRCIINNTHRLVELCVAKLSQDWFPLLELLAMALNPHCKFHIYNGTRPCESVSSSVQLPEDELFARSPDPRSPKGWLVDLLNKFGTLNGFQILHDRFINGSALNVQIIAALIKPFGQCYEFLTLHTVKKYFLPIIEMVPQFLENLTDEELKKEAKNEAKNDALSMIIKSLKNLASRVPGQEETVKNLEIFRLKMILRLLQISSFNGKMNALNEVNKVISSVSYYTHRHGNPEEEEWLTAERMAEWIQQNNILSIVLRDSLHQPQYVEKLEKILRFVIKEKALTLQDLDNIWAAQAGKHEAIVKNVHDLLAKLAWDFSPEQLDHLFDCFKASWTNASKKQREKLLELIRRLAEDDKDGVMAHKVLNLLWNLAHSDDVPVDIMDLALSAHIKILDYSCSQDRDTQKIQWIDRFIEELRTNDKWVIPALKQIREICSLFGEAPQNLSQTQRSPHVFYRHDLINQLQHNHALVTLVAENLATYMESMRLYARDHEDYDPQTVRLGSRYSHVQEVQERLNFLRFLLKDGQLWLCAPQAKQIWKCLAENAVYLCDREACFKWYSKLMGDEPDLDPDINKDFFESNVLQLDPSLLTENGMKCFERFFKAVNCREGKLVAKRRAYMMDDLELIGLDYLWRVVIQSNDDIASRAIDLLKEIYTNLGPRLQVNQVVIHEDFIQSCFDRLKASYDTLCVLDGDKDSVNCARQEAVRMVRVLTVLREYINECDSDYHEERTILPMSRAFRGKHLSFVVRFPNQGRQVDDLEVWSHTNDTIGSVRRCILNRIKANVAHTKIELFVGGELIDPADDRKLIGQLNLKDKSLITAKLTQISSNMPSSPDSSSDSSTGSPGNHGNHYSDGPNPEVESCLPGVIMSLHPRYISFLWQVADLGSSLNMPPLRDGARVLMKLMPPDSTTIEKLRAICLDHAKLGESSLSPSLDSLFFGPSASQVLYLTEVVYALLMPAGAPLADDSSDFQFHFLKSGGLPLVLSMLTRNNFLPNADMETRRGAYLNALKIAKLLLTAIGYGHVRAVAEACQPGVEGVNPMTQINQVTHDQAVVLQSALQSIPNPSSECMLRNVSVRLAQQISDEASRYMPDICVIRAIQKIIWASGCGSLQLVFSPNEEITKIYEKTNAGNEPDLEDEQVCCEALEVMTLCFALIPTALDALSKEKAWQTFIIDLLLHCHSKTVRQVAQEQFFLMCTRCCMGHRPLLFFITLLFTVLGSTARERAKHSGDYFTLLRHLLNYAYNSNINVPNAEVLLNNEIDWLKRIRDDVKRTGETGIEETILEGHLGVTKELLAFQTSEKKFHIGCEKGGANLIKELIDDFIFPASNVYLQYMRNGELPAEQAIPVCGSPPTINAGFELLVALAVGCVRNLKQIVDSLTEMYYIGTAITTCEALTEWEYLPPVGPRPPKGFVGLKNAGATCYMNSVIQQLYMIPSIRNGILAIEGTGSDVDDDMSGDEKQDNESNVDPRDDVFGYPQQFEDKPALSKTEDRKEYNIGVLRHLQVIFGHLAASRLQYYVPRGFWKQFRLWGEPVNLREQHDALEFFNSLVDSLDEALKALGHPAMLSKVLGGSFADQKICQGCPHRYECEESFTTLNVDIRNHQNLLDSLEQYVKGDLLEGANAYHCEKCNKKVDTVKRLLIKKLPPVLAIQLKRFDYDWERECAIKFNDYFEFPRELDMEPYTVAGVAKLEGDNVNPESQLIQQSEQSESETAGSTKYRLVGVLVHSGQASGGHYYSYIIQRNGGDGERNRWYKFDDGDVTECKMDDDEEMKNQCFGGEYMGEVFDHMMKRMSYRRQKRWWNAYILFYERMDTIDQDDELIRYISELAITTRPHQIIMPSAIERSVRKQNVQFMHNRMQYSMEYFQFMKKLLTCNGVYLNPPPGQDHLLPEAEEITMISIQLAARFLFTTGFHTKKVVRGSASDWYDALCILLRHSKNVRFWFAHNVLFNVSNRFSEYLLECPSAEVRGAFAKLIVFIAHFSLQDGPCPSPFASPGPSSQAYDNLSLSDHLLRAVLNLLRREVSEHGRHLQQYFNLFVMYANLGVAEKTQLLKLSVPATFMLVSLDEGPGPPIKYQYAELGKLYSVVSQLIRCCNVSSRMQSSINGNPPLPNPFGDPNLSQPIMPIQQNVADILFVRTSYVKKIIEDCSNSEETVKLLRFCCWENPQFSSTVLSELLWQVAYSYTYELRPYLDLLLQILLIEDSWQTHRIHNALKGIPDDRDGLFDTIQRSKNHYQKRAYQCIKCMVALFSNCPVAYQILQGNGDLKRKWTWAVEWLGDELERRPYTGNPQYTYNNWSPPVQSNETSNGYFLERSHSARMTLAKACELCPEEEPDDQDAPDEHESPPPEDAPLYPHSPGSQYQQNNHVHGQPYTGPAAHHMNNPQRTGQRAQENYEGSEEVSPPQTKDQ
How it was run: as §1

UniProt O00487 = target: UniProt O00487
UniProt O00487, sequence (O00487 whole entry): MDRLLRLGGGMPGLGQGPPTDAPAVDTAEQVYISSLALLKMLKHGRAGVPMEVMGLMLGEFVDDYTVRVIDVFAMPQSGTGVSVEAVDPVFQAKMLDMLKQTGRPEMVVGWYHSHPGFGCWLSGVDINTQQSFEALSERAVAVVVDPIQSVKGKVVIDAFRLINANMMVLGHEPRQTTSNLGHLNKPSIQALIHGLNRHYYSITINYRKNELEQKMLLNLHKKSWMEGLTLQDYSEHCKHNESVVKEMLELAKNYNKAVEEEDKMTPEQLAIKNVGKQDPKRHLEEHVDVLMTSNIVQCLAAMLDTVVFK
How it was run: as §1

Measured: log2 ratio of Biotin-Ahx-Ub-VS probe labelling

Cc1cc(CC(C)NC(=O)CCl)n[nH]1 (stereo not given)
inactive: USP42 -0.515 | USP46 -0.086 | USP47 0.219 | USP48 -0.0294 | USP5 -0.0909 | USP54 -0.195 | USP7 -0.0248 | USP8 -0.57 | USP9X -0.345 | UniProt O00487 -0.0204
